The whole screen tested about 66,000 compounds, of which about 960 (1.5%) showed an effect of 50% or more. This is one part of a sample in which strong results are shown more often than they occur.
Test system: Trypanosoma brucei
Assay: Trypanosoma brucei 72 hour study
Format: functional, organism-based
Design: scale not given: in the data most compounds retested in dose-response had high values

| Structure (SMILES) | Percent Effect (30.3 µM, […]) [%] | Percent Effect (30 µM, 30.03 µM) [%] |
| --- | --- | --- |
| COCCNC(=O)[C@H]1C[C@@H]2CCN(c3ccccc3)C[C@H]2O1.O=C(O)C(F)(F)F | -28.03 | – |
| O=C(O)C(F)(F)F.O=C(O)C(F)(F)F.O=C1NC2(CCN(Cc3ccc(F)cc3)CC2)CC1c1ccncc1 (configuration not stated) | – | 28.32 |
| CC(=O)N1CCC(c2c(CN(C)C)cnc3cc(C)nn23)CC1 | -17.17 | – |
| CCc1nnsc1C(=O)N1CCCC(n2ccnc2C(C)C)C1 (configuration not stated) | -10.58 | – |
| CNC(=O)CN1CCOCC2(C1)CN(C(=O)C(C)C)CCO2.O=C(O)C(F)(F)F (configuration not stated) | – | -6.033 |
| Cc1cc2ncc(CN(C)C)c(C3CCN(C)CC3)n2n1 | 99.05 | – |
| Cn1cc(CCC(=O)N2C[C@H]3CC[C@@H]2CN(Cc2cccnc2)C3)cn1 | – | -23.98 |
| CCN1CCN(c2ccccc2NC(=O)NCc2ccon2)CC1 | -63.99 | – |
| COCCN1CCC2(CC1)CCN(Cc1ccccn1)CC2.O=C(O)C(F)(F)F.O=C(O)C(F)(F)F | -12.12 | – |
| CCOC(=O)C1CCCCN1Cc1c[nH]nc1-c1ccc(F)cc1F (configuration not stated) | -2.201 | – |
| CCS(=O)(=O)N1CCCC(Cc2cnccn2)C1 (configuration not stated) | -26.51 | – |
| Cc1nc(N(C)C2CCCCC2)ncc1C(C)NC(=O)c1cccnc1 (configuration not stated) | -134.2 | – |
| Cl.Cn1ncc2c1CCCC2NCc1cccc(F)c1 (configuration not stated) | -9.663 | – |
| Cl.O=c1c2sccc2nc2n1CCN(Cc1ccc(F)c(F)c1)CC2 | 15.73 | – |
| Cc1cc2c(=O)n3c(nc2s1)CCN(Cc1[nH]cnc1C)CC3.Cl | -2.938 | – |
| CCOCc1ccc(CNC2=NCCCN2)cc1.I | -5.411 | – |
| COc1ccc(C(=O)C2CCCN(c3cc(OC)ncn3)C2)c(C)c1 (configuration not stated) | 25.96 | – |
| CCN1CCC2(CC1)CC(NCc1cccc(C)n1)c1ccccc1O2.O=C(O)C(F)(F)F.O=C(O)C(F)(F)F.O=C(O)C(F)(F)F (configuration not stated) | – | -8.099 |
| O=C(NCCn1cccc1)C1CCCOC1 (configuration not stated) | – | 2.367 |
| CNC(=O)C1CCN(Cc2nc(-c3ccc(SC)cc3)oc2C)C1 (configuration not stated) | – | 5.239 |
| CN1CCCC(c2ccnc(C(=O)NC3CC3)c2)C1 (configuration not stated) | -4.506 | – |
| CC(C)CNC(=O)[C@H]1CCS(=O)(=O)[C@@H]2CN(Cc3ccc(F)cc3)C[C@H]12.O=C(O)C(F)(F)F | -43.77 | – |
| CCOCC(=O)N1C[C@@H]2COC[C@]2(c2nc(C)no2)C1 | -76.29 | – |
| Cc1cc(-c2cnc(NCc3ccncc3)nc2C(C)C)on1 | 23.52 | – |

| Structure (SMILES) | Percent Effect (30.3 µM, […]) [%] | Percent Effect (30 µM, 30.03 µM) [%] |
| --- | --- | --- |
| CO[C@H]1CN(C(C)C)C[C@@H]1NC(=O)Nc1ccc2oc(C)cc2c1 | – | -77.41 |
| CN(C)Cc1cn2c(n1)CN(C(=O)Cc1ccsc1)CC2.O=C(O)C(F)(F)F | – | -42.4 |
| Cc1cc(F)cc2c(N3CCS(=O)(=O)CC3)c(C#N)cnc12 | 6.61 | – |
| CN(C)c1ccc(CN(CCCn2ccnc2)Cc2c[nH]cn2)cc1.O=C(O)CC(O)(CC(=O)O)C(=O)O | 101.7 | – |
| Fc1cnc(N2C[C@H]3CCC[C@@]3(COc3ccccn3)C2)nc1.O=C(O)C(F)(F)F.O=C(O)C(F)(F)F | – | 83.95 |
| CS(=O)(=O)N1Cc2ccccc2C2(CCN(C(=O)c3ccno3)CC2)C1 | -25.32 | – |
| CCC(CC)C(=O)N1CCc2nc(N3CCCC3)nc(C)c2CC1 | – | -41.54 |
| Cc1nc(CNc2cccc(Cl)c2Cl)cs1 | 13.05 | – |
| O=C(NCCc1nnc2n1CCC2)NCC1(c2ccccc2)CC1 | 3.515 | – |
| Cc1ccccc1SC1CCN(C(=O)[C@H]2[C@@H]3CNC[C@@H]32)CC1 | 52.77 | – |
| O=C(Nc1ccccc1Cl)N1CCN(CC2CC2)[C@@H]2CS(=O)(=O)C[C@@H]21 | – | -39.32 |
| NCC1CN(C(=O)Cn2ncc(N3CCCCC3)cc2=O)CCO1 (configuration not stated) | 7.872 | – |
| O=C(O)C(F)(F)F.O=C1N(CC2CC2)CCC12CCN(c1ncccn1)CC2 | -19.41 | – |
| CN(C)C[C@@H]1CCC[C@@H]2CN(c3nccc(C(F)(F)F)n3)C[C@@H]21.O=C(O)C(F)(F)F | 99.5 | – |
| Cc1nnc(N2CC[C@H](OCC3CC3)[C@@H](Cc3ccccc3)C2)s1.O=C(O)C(F)(F)F | – | -16.49 |
| Cc1ccc(CN2CCC3(CC2)C(=O)N(CC(C)C)CCN3C)s1.O=C(O)C(F)(F)F.O=C(O)C(F)(F)F | -75.61 | – |
| CCCN1CCC(Nc2cc(-c3ccccc3)ccc2OC)CC1 | 57.37 | – |
| O=C(CC1CCCC1)N1CCn2cc(Cn3cccn3)nc2C1.O=C(O)C(F)(F)F | -840.1 | – |
| CCCN(CCC)c1ncc(S(=O)(=O)c2ccccc2)c(N)n1 | 81.44 | – |
| N#Cc1cn(C2CC2)c(=O)n(Cc2ncc(-c3cccs3)o2)c1=O | 55.83 | – |
| COCCN1CCC(CNC(=O)Nc2ccc(F)c(Cl)c2)C1 (configuration not stated) | 73.54 | – |
| CC(=O)c1ccc(NC(=O)c2ccc3c(c2)C2(CCCCC2)CN3)cc1.O=C(O)C(F)(F)F | -13.93 | – |
| COc1ccc(C2Nc3cc(Cl)ccc3C3=NCCN32)cc1O (configuration not stated) | 12.75 | – |

Reference: ChEMBL document CHEMBL3988442, “University of Dundee, Small-Polar-MMV Screening Library” (2021)
